This is an account of results in PubChem BioAssay AID463 (The Scripps Research Institute Molecular Screening Center, 2006).

Out of some 56,000 compounds screened, about 710 (1.3%) were called active. This excerpt belongs to a sample that is enriched for actives. A number with no mark means an inactive call.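 Rule for the calls: active = inhibition above the mean inhibition of all tested compounds plus 3 SD (cut at about 28% in these data); inactive = the rest.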

This assay can be described thus: cytotoxicity toward Jurkat T cells, primary screen, cytotoxicity control, cell-based, Jurkat E6.1, 60K MLSMR library (AID 463). Conditions: Jurkat E6.1 viability, ATP luminescence, 48 h; at 4 µM; stronger effect = higher value.
Consider `CCOc1cc(N2CCOCC2)c(OCC)cc1NC(=O)COc1cccc2cccnc12`, for which the inhibition was 37.5% (active). The value for `COc1ccc(C(=O)Nc2ccc(S(=O)(=O)Nc3onc(C)c3C)cc2)cc1OC` was -3.3%.

As to `CCOC(=O)c1cnc(-n2nc(C)cc2C)nc1Nc1cccc(C(C)=O)c1`, the inhibition is 2.3%. The value for `Cc1ccccc1CN1CCN(C(=O)c2cccc(F)c2)CC1` was -5%. As for `O=C(CSc1nc2c(cnn2-c2ccc(F)cc2)c(=O)[nH]1)N1CCCCCC1`, the inhibition is 2.5%. The value for `CS(=O)(=O)c1ccc2nc(NC(=O)C3CCCCC3)sc2c1` was 5.6%; that for `O=C(Cn1cnc2c(cnn2-c2ccccc2)c1=O)NCc1ccccc1` was 35.9% (active). Under `CCC(c1nnnn1Cc1ccccc1)N(Cc1cc2cc(OC)ccc2[nH]c1=O)CC1CCCO1` (centres undefined) stands -4.6%.

In the case of `COc1ccc(Nc2oc(-c3ccccc3Cl)nc2C#N)cc1`, the inhibition is 85.4% (active).

Take `Cc1ccc2nc(-c3ccc(SCC(=O)Nc4cc(C)on4)nc3)[nH]c2c1`: the inhibition was -5.8%. As for `COc1ccc(CCNS(=O)(=O)c2ccc(C(=O)NCc3ccco3)cc2)cc1OC`, the inhibition was 0.2%. Under `O=C(c1cccc(C(=O)N2CCN(c3ccc(F)cc3)CC2)c1)N1CCN(c2ccc(F)cc2)CC1` stands 37.4% (active). Under `Cc1cccc(-n2c(N)c(C(=O)N3CCN(C)CC3)sc2=S)c1` stands 2.6%. For the compound `COC(=O)c1ccc(OC(=O)c2nn(C)cc2Cl)c(OC)c1`, the inhibition is 2.9%. As to `Cc1oc(C)c(C(=O)NCCCC(=O)O)c1C(=O)NCCCC(=O)O`, the inhibition is -3.9%.

Take `O=C(Nc1cccc(F)c1)c1ccc(S(=O)(=O)N2CCCC2)cc1`: the inhibition is 1.7%. On to `COc1ccccc1CNC(=O)C1CCN(S(C)(=O)=O)CC1`, for which the inhibition is -5.6%.

With `COc1ccccc1N1CCN(Cc2nnnn2CCc2ccccc2)CC1`, the inhibition is -5.1%. For `CC(=O)Oc1ccc2c(C)c(CC(C)O)c(=O)oc2c1` (centres undefined), the inhibition was -1.3%. Turning to `O=C(COc1ccccc1Cl)Nn1cnnc1`, the inhibition is 4.2%. For `Cc1cccc(NC(=O)COc2ccccc2C)n1`, the inhibition was 8.1%. As for `COc1c(C)cccc1C(=O)Nc1cc(Cl)ccc1N1CCOCC1`, the inhibition is -1%. `O=S(=O)(c1cccc(S(=O)(=O)N2CCC(n3nnc4ccccc43)CC2)c1)N1CCCCC1`: the inhibition is 0.6%. Under `CCOC(=O)C1=C(C)N=c2s/c(=C\C(=O)OC)c(=O)n2C1c1ccc(OC)cc1` (centres undefined) stands 6%.

Turning to `Cc1cc(C)nc(NC(=O)C(C)N2C(=O)c3ccccc3C2=O)n1` (centres undefined), the inhibition is -2.7%. In the case of `CCC(=O)Nc1ccc2c(c1)nc(CCN1CCN(C)CC1)n2C`, the inhibition was 7.5%. With `COc1cccc(OC)c1C(=O)Nc1nnc(C(C)C)s1`, the inhibition is 5.1%. With `COc1cc(NS(=O)(=O)c2ccc(NC(C)=O)cc2)cc(OC)c1`, the inhibition is 37.3% (active). The value for `CC(=O)Nc1cccc(Oc2cc(C#N)c(C#N)cc2N2CCOCC2)c1` was 1.2%.

By inhibition is commonly meant the change of the read-out against control, counted positive when it falls.
